Reference: PubChem BioAssay (EPA / NIEHS)
The source made the active and inactive calls. The calls were made as follows: active = hit-call score of the fitted dose curve at least 0.9, where 1 is the maximum; inactive = score below 0.9.

molecular target: Aryl hydrocarbon receptor (Homo sapiens) (UniProt P35869); test: ATG_Ahr_CIS: Attagene CIS-FACTORIAL HepG2 Assay for human Aryl Hydrocarbon Receptor (Ahr) (AID 2282930); settings: HepG2 AhR cis-factorial reporter transcription; actives raise or lower the signal
How it was run: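 HepG2, transient MRTU (cis) transfection, 24 h exposure. RNA → cDNA → PCR → 6-FAM primer extension → HpaI 2 h 37 C → CE. Fit: bidirectional, DMSO baseline.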

Chain of Aryl hydrocarbon receptor (Homo sapiens) (P35869 whole entry, looked up): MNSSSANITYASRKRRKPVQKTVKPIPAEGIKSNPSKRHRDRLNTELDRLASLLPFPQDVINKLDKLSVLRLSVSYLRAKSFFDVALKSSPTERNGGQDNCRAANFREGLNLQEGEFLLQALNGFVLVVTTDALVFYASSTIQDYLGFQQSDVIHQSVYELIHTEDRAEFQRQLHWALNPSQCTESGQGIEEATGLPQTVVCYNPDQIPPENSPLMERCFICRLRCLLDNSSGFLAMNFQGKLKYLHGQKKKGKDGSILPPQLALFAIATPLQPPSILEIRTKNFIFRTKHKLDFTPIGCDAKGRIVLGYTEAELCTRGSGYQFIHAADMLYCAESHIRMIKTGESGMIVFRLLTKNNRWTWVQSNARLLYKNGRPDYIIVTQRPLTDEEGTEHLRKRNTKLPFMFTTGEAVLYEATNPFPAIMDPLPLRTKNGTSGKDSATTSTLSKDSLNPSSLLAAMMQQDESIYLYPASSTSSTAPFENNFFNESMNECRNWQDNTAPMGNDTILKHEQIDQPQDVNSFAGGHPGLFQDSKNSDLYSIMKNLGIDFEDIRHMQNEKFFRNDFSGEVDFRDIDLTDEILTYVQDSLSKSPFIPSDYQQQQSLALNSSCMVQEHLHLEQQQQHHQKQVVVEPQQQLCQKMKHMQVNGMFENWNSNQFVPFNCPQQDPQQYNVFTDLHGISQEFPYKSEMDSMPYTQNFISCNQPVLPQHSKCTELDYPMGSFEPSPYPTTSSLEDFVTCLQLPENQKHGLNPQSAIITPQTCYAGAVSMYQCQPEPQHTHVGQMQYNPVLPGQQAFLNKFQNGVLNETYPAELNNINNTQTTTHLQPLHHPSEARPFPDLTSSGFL

SMILES	outcome	AC50
C=C(C)C(=O)OCCO	inactive	–
C1=Cc2ccccc2C1	–	5.55 µM (active)
CCOC(=O)CC	inactive	–
CCC(=O)Oc1ccc(/C(CC)=C(\CC)c2ccc(OC(=O)CC)cc2)cc1	inactive	–
CO[Si](CCC1CCC2OC2C1)(OC)OC (stereo not given)	inactive	–
CCCCCC/C=C\CCCCCCCC(=O)O	inactive	–
Cc1cc(=O)n(-c2ccccc2)n1C	inactive	–
FC(F)(F)C(=NOCC1OCCO1)c1ccc(Cl)cc1	inactive	–
CCOC(=O)N1CCC(=C2c3ccc(Cl)cc3CCc3cccnc32)CC1	inactive	–
COc1cc(C)ccc1C(C)C	inactive	–
CCCCCCCOC(=O)CCC	inactive	–
Cc1ccc(C(C)c2ccc(C)c(C)c2)cc1C	inactive	–
O=C(/C=C/C=C/c1ccc2c(c1)OCO2)N1CCCCC1	inactive	–
CC(C)=CCC[C@H](C)CCO	inactive	–
O=C1CCCCCCCCCCC(=O)OCCO1	inactive	–
COCC(C)N (stereo not given)	inactive	–
CC(=O)[C@@]1(O)CC[C@H]2[C@@H]3C[C@H](C)C4=CC(=O)C=C[C@]4(C)[C@@]3(F)[C@@H](O)C[C@@]21C	inactive	–
CC(C)CC(O)Cc1ccccc1 (stereo not given)	inactive	–
CCCCOCCOC(=O)COc1nc(Cl)c(Cl)cc1Cl	inactive	–
COC(=O)/C=C\C(=O)O	inactive	–

SMILES	outcome	AC50
C=C[Si](OC(C)=O)(OC(C)=O)OC(C)=O	inactive	–
Cc1c(C)c([N+](=O)[O-])c(C(C)(C)C)c([N+](=O)[O-])c1C	inactive	–
O=[N+]([O-])C1(Br)COCOC1	inactive	–
CC(C)=CC1CC(C)CCO1 (stereo not given)	inactive	–
Nc1ccc(-c2ccc(F)cc2)cc1	inactive	–
FC(F)=C(F)OC(F)(F)C(F)(F)C(F)(F)F	inactive	–
CCCOC(=O)CCCCC(=O)OCCC	inactive	–
OCCN(CCO)c1ccccc1	–	13.7 µM (active)
O=C(O)c1cc(Cl)cc([N+](=O)[O-])c1Cl	inactive	–
CCCCC(CC)COC(=O)c1ccccc1O (stereo not given)	inactive	–
CCc1nccnc1C	inactive	–
CC(=O)Nc1ccc2c(c1)Cc1cc(NC(C)=O)ccc1-2	inactive	–
OCCCS	inactive	–
Cc1cccc(OCCOc2cccc(C)c2)c1	inactive	–
Cc1ccc([N+](=O)[O-])cc1S(=O)(=O)O	inactive	–
COC(=O)c1cc(Cl)ccc1[N+](=O)[O-]	inactive	–
Cc1oncc1C(=O)Nc1ccc(C(F)(F)F)cc1	–	8.59 µM (active)
CC(C)c1ccc2cc(C(C)C)ccc2c1	–	135 µM (active)
C=CC(=O)OCCOC(=O)C=C	inactive	–
CCCCCCCCCCCCCOP(=O)(O)O	inactive	–
